# CBX7 AlphaScr: CBX7 inhibition, primary AlphaScreen | hit rate 1.1% among 66,000 | O95931 | normalised signal (fraction of DMSO) (no concentration beside the values) | AlphaScreen His6-CBX7 / biotin-H3K27me3 peptide binding; hits give low values; in the data active = normalised signal below about 0.5
# Target sequence (O95931 whole entry, looked up): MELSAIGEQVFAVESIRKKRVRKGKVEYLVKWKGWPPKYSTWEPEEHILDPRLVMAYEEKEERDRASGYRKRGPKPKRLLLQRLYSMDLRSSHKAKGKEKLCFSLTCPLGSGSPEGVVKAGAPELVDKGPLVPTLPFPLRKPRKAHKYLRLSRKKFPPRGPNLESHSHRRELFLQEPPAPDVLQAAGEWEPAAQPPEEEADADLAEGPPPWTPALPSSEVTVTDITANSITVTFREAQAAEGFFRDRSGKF
# Hits are given with their value; . = inactive; ! = not active in a repeat. Many of the other results were omitted from the sample, so hits are more common in it than they were.
SMILES,CBX7 AlphaScr
CC1CCC(NC(=O)c2cccc(NC3=NC4CS(=O)(=O)CC4S3)c2)CC1 (configuration not stated),.
COc1cccc(Nc2nc(-c3ccc(Cl)c(Cl)c3)cs2)c1,0.44
CC(NC(=O)c1cncc(Br)c1)c1ccc(-c2ccccc2)cc1 (configuration not stated),.
Cc1ccc(Nc2nnc(C(C)(C)C)c(=O)[nH]2)cc1,.
CCC(=O)N1CCc2cc(S(=O)(=O)NCc3ccc(OC)cc3)ccc21,.
O=C(NCCCn1ccnc1)c1cc(-c2ccco2)on1,0.424
COc1ccc(OC)c(CNC(=O)CN2C(=O)COc3ccc(C(C)(C)C)cc32)c1,.
Cc1ccc(S(=O)(=O)c2nc(-c3ccccc3F)oc2N2CCCCC2)cc1,0.48
COc1cccc(N2C(=O)C(CC(=O)Nc3ccccc3)N(Cc3ccc4c(c3)OCO4)C2=O)c1 (configuration not stated),.
COc1cc(/C=C/c2cc(C(F)(F)F)[nH]c(=O)n2)ccc1OCc1ccc(Cl)cc1Cl,0.26
CNc1ccc2nnc(C(F)(F)F)n2n1,.
O=C(Nc1ccc2[nH]c(=O)[nH]c2c1)c1ncn[nH]1,0.39
Cc1ccc(C)c(-c2csc(Nc3ccc(S(=O)(=O)Nc4cc(C)on4)cc3)n2)c1,.
C=CCc1ccccc1OCC(O)CN1CCN(c2ccccc2)CC1 (configuration not stated),.
Cc1ccc(C(=O)Nc2sc3c(c2C(=O)N2CCC(C)CC2)CCC(C)C3)cc1 (configuration not stated),.
O=S(=O)(c1cccc(Cl)c1)N(CCCN1CCOCC1)Cc1cccs1,.
Cc1ccc(NC(=O)C(=O)NCCc2c[nH]c3ccccc23)cc1,.
COc1ccc(OC)c(Nc2nc(-c3ccc(C)cc3)cs2)c1,.
Cc1ccc(S(=O)(=O)Nc2ccccc2CNc2ccccc2C)cc1,.
Cc1ccc(NC(=O)CCC(=O)Nc2ccc3nc(N4CC(C)CC(C)C4)cc(C)c3c2)cc1F (configuration not stated),.
Cc1nnc(NC(=O)CSc2nnc(CNC(=O)COc3ccc(Cl)cc3)o2)s1,.
O=C(c1ccc2c(c1)N(Cc1ccccc1)CCS2)N1CCN(Cc2ccccc2)CC1,0.37
COCCNC(=O)c1nn2c(C(F)(F)F)cc(-c3ccc(Br)o3)nc2c1Br,.
Cc1nnc(Nc2cccc(O)c2)c2ccccc12,.
Cc1ccc(-c2noc(C(C)(C)Oc3ccc(Cl)cc3)n2)cc1,.
SMILES,CBX7 AlphaScr
CCOC(=O)c1ccc(NC2c3ncccc3C(=O)N2Cc2ccc(F)cc2)cc1 (configuration not stated),0.445
O=C(Nc1ccc(OCc2ccccc2)cc1)c1cc(Cl)ccc1Nc1ccccc1,.
CCN(c1ccccc1)S(=O)(=O)c1ccc(C(=O)Nc2nnc(COC)o2)cc1,.
O=C(c1ccc2c(c1)N(Cc1ccccc1)CCS2)N1CCCCCC1,0.46
Cc1ccc(-c2nc(C(=O)NCCCN3CCN(c4cc(C)ccc4C)CC3)c(C)o2)cc1,.
COc1ccc(NC(=O)[C@H](CCSC)N2Cc3ccccc3C2=O)cc1OC,.
O=C(Nc1ccccn1)c1nc[nH]c1C(=O)O,0.296
Cc1ccc(Cl)cc1NC1c2ncccc2C(=O)N1Cc1ccc(F)cc1 (configuration not stated),.
COc1ccc(OC)c(-c2nc(-c3ccccc3)c(-c3ccccc3)[nH]2)c1,0.41
CCc1ccc(-c2csc(Nc3ncccn3)n2)cc1,.
O=C(O)c1ccc(Nc2nc(-c3ccccc3)cs2)cc1,.
Cc1c(NC(=O)c2ncn[nH]2)cccc1-c1nc2ccccc2o1,.
CC(C)CN(CC(C)C)S(=O)(=O)c1ccc(C(=O)Nc2nnc(-c3ccc(Cl)s3)o2)cc1,.
CCN1CCN(Cc2ccc(NC(=O)c3cnn(-c4ccccc4)c3-n3cccc3)cc2)CC1,.
O=C(Nc1ccc(F)cc1)C1CC(=O)N(c2ccc(Cl)cc2)C1 (configuration not stated),.
Cc1nnc(NC(=O)c2ccc(S(=O)(=O)N3CCOCC3)cc2)o1,.
CCOc1ccc2nc(N3CCCC(C(=O)Nc4c(C)cccc4C)C3)sc2c1 (configuration not stated),.
CCc1cccc(C)c1NC(=O)C1CCN(c2nnc(-n3cccc3)s2)CC1,.
CCOc1ccc(-c2nnc(Nc3cccc(O)c3)c3ccccc23)cc1,0.495
CCOc1ccccc1Nc1nc(-c2ccccn2)cs1,.
Cc1ccc(-n2ncc(C(=O)Nc3ccc(F)cc3)c2C2CCNCC2)cc1,.
N#CCCN(CCC#N)S(=O)(=O)c1ccc(C(=O)Nc2nnc(C3CC3)o2)cc1,0.00211
Cc1ccccc1Oc1cc([N+](=O)[O-])cc2c1C(=O)Nc1cc(Cl)ccc1O2,0.0842
Cc1ccc(CNC(=O)CCN2C(=O)COc3ccccc32)cc1,.
O=C1c2cccnc2C(Nc2ccc(Cl)cc2)N1Cc1ccc(F)cc1 (configuration not stated),0.37
SMILES,CBX7 AlphaScr
COc1ccc(CNC(=O)c2ccc(CNS(=O)(=O)c3ccccc3)cc2)cc1,.
O=C(CN1C(=O)c2ccccc2C1=O)Nc1nc(-c2ccc3c(c2)OCO3)cs1,.
CCCCN(C)c1c(N2CCN(C(=O)OCC)CC2)c(=O)c1=O,.
CCCOc1ccc(-c2nc(Nc3ccc(Br)cc3)c3ccccc3n2)cc1,.
CCCCN1CCCc2cc(CN(CCCN3CCOCC3)C(=O)Nc3ccc(C)c(C)c3)ccc21,0.22
CCN1CCN(c2oc(-c3ccccc3)nc2C#N)CC1,.
COc1ccc(NC(=O)Cn2cc(S(=O)(=O)c3ccccc3)c(=O)c3cc(C)ccc32)cc1,.
O=C(CSc1nc2ccccc2[nH]1)NCc1n[nH]c(=O)c2ccccc12,.
Cc1nnc(NC(=O)c2ccc(S(=O)(=O)N3CCCC(C)C3)cc2)o1 (configuration not stated),.
COc1ccc(-c2nc(-c3ccccc3)c(-c3ccc(F)cc3)[nH]2)c(OC)c1C,0.48
Cc1ccc(-c2ccc(=O)n(CCC(=O)NCCC(C)C)n2)cc1,.
Cc1c(C(=O)Nc2ccc(Cl)cn2)sc2ncn(CC(=O)N3CCOCC3)c(=O)c12,.
CCOc1ccc2nc(N3CCC(C(=O)N4CCN(C)CC4)CC3)sc2c1,.
CCCCCCCCn1c(-c2nonc2N)nc2ccccc21,.
C=CCN(CC=C)S(=O)(=O)c1ccc(C(=O)Nc2nnc(C3CC3)o2)cc1,0.00398
Cc1ccc(NC2c3ccccc3C(=O)N2Cc2ccccc2Cl)cc1 (configuration not stated),.
CCOc1cccc2sc(NC(=O)c3ccc(S(=O)(=O)N4CCCc5ccccc54)cc3)nc12,.
CCOc1ccccc1-n1cnc2cc(C(=O)N3CCOCC3)ccc21,.
CCOc1cc2[nH]c(=O)n(CCCC(=O)NCCCN(CC)c3ccccc3)c(=O)c2cc1OCC,.
COc1cc(OC)cc(OCC(O)Cn2cnc3cc(C)c(C)cc32)c1 (configuration not stated),.
Cc1ccc(C2CC(c3ccccc3F)n3ncnc3N2)cc1 (configuration not stated),.
Cc1ccc2cc(CCNC(=O)c3ccc4ccccc4c3)c(=O)[nH]c2c1C,.
COc1ccc(NC(CNS(=O)(=O)c2ccccc2)c2ccccc2)cc1 (configuration not stated),0.294
Cc1ccc(NC(=O)CCN2N=C(c3ccccc3)CCC2=O)c(C)c1,.
c1cnc(Nc2nc(-c3ccncc3)cs2)nc1,.

# Assay outcomes from PubChem.
